About 83,000 compounds went through this panel and 20% of them were active in at least one assay; those are over-represented in the sample as a whole.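 Cell lines were cultured in 96-well plates, exposed to a single compound concentration, and assessed for percent growth 48 hours later.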 Unmarked numbers belong to inactive results. Activity calls are given as the source filed them. The calls were made as follows: active = growth percent below 10; inactive = the rest.
What follows are molecules tested on HCT-116 colon (assay: NCI-60 one-dose screen, 48 h (100 = growth as untreated, 0 = no growth, -100 = all killed)). Conditions: 10 µM.

Question: `CCOC(=O)[C@@H]1[C@H](c2ccccc2)[C@H]([N+](=O)[O-])[C@H](c2cn(-c3ccccc3)nc2C)N1Cc1ccccc1` was tested. Which growth did it give?
Answer: 37.5%

Question: `CCCc1ccnc(NS(=O)(=O)c2ccc(N)cc2)n1` was tested. Which growth did it give?
Answer: 66.1%

Question: For `O=C1/C(=C/c2cccs2)CCC/C1=C\c1cccs1`, which growth is on record?
Answer: 80.2%

Question: How did the growth turn out when `Clc1ccc(-c2nc(-c3cccs3)cn3ccnc23)cc1` was run?
Answer: 68%

Question: With `CCN1CCOC1C(C)C` (configuration not stated) as the molecule, how does the growth read?
Answer: 102%

Question: With `Cn1cnc([N+](=O)[O-])c1Sc1nnc(-c2ccccc2)c(-c2ccccc2)n1` as the molecule, how does the growth read?
Answer: 32.8%

Question: For `C=CCOc1ccc2c(c1)CC=C1[C@@H]2CC[C@]2(C)C(=O)/C(=N/O)C[C@@H]12`, which growth is on record?
Answer: 66.8%

Question: For `O=C(N/N=C\c1cc(Cl)ccc1O)c1ccncc1`, which growth is on record?
Answer: 24.6%

Question: Which growth does the source give for `O=[N+]([O-])c1ccc2c(c1)Cc1cc(I)ccc1-2` here?
Answer: 96.2%

The molecules below were run on HCC-2998 colon in the same assay as above. Conditions: 10 µM.

Question: Which growth does the source give for `CC(=O)/C(=C\c1ccc(Cl)cc1)c1ccccc1` here?
Answer: 3.78% (active)

Question: With `COc1ccc2nc(NC(=O)Nc3c(F)cccc3F)sc2c1` as the molecule, how does the growth read?
Answer: 102%

Question: For `COc1cc(Cn2c(-c3ccccc3)cc3c2-c2oncc2CC3)cc(OC)c1`, which growth is on record?
Answer: 17.4%

Question: With `CCC(CCNc1cc(OC)cc2cccnc12)CN1C(=O)c2ccccc2C1=O` (configuration not stated) as the molecule, how does the growth read?
Answer: 105%

Question: For `CCOC(=O)c1sc(NC(=O)c2cc(OC)c(OC)c(OC)c2)nc1C`, which growth is on record?
Answer: 57.4%

Question: `C#CCNCCN1C(=O)c2ccc3c4c(ccc(c24)C1=O)C(=O)N(CCNCC#C)C3=O` was tested. Which growth did it give?
Answer: 13.2%

Question: With `CC(=O)Nc1nc(C)c(C(=O)NNC=O)s1` as the molecule, how does the growth read?
Answer: 79.4%

Question: With `CCN(CCCNC(=O)Cc1cc(=O)oc2cc(N(C)C)ccc12)CCNc1ccnc2cc(Cl)ccc12` as the molecule, how does the growth read?
Answer: 79.5%

Question: With `Cc1nc(N)sc1Sc1nc2ccc(Cl)cc2c(=O)n1-c1ccc(Oc2ccccc2)cc1` as the molecule, how does the growth read?
Answer: 74.1%

Question: `COc1ccc(-c2nnc(COc3ccc(NC(=O)Nc4cccc(C(F)(F)F)c4)cc3F)o2)cc1` was tested. Which growth did it give?
Answer: 50.9%

Question: For `Cc1ccc(/C(CS(=O)(=O)c2ccc(C)cc2)=N\O)cc1`, which growth is on record?
Answer: 103%

Question: For `O=[N+]([O-])c1ccc(-c2nc(-c3ccccc3)c(-c3ccccc3)n2-c2ccccc2)cc1`, which growth is on record?
Answer: -36.9% (active)

Question: Which growth does the source give for `COc1ccc(NC(=O)CCn2cnc3c(cc(-c4ccccc4)n3-c3ccccc3)c2=O)cc1` here?
Answer: 96.3%

Question: Which growth does the source give for `CCCCCCCCCCCC(=O)NCCCN(C)C` here?
Answer: 78.5%

Question: How did the growth turn out when `COc1ccc(S(=O)(=O)Nc2ccc(OCc3nnc(-c4ccc(Cl)cc4)o3)c(F)c2)cc1` was run?
Answer: 74.2%

Question: How did the growth turn out when `Fc1ccc(-c2cc(C(Cl)Cl)no2)cc1` was run?
Answer: 107%

Question: `CCCc1c(C)nc2scc(-c3ccc(Cl)cc3)n2c1=O` was tested. Which growth did it give?
Answer: 106%

Question: How did the growth turn out when `O=C(O)c1cc(C(F)(F)F)cc(C(F)(F)F)c1` was run?
Answer: 103%

Question: Which growth does the source give for `CC(=O)Nc1nc(C)c(C(=O)N/N=C/c2cccn2C)s1` here?
Answer: 70.8%

Question: `CCOc1cc(Br)c(C(C)NC(=O)c2cccc(OC)c2)cc1OCC` (configuration not stated) was tested. Which growth did it give?
Answer: 37.7%

Question: Which growth does the source give for `CCN1CCN(c2ccc(Nc3ncnc4c3nnn4CCc3cc(OC)cc(OC)c3)cc2)CC1` here?
Answer: 109%

Question: How did the growth turn out when `Cc1ccc(-c2cc(C(=O)Nc3ccc(S(=O)(=O)N4CCCCC4)cc3)[nH]n2)c(O)c1` was run?
Answer: 68.8%

Question: Which growth does the source give for `COc1ccc(-c2csc(NC(=O)CO[N+](=O)[O-])n2)cc1` here?
Answer: 105%

Question: `CCN(CC)CCn1c(=N)n(CC(O)c2ccc(Cl)c(Cl)c2)c2ccccc21` (configuration not stated) was tested. Which growth did it give?
Answer: 74.5%

Question: How did the growth turn out when `Cc1cc(Nc2cccc(F)c2)nc(NCc2ccccc2)n1` was run?
Answer: 26.9%

Question: `CCOC(=O)[C@@H]1[C@H](c2ccccc2)[C@H]([N+](=O)[O-])[C@H](c2cn(-c3ccccc3)nc2C)N1Cc1ccccc1` was tested. Which growth did it give?
Answer: 94%

Question: How did the growth turn out when `COc1ccc(C2C=C(c3ccc(Cl)cc3)N=C3SC=CN32)c(Br)c1` (configuration not stated) was run?
Answer: 86.9%

Question: `CCCc1ccnc(NS(=O)(=O)c2ccc(N)cc2)n1` was tested. Which growth did it give?
Answer: 86.9%

Question: For `O=C1/C(=C/c2cccs2)CCC/C1=C\c1cccs1`, which growth is on record?
Answer: 89.1%

Question: How did the growth turn out when `COc1cc(Nc2ccnc(N3CCN(c4ccnc5cc(Cl)ccc45)CC3)n2)cc(OC)c1` was run?
Answer: 9.25% (active)

Question: `Clc1ccc(-c2nc(-c3cccs3)cn3ccnc23)cc1` was tested. Which growth did it give?
Answer: 47.8%

Question: Which growth does the source give for `CCN1CCOC1C(C)C` (configuration not stated) here?
Answer: 101%

Question: `Cn1cnc([N+](=O)[O-])c1Sc1nnc(-c2ccccc2)c(-c2ccccc2)n1` was tested. Which growth did it give?
Answer: 96.8%
